Laboratory results as given in PubChem BioAssay (NCATS).
Inconclusive results are not listed. Active and inactive are the calls of the source. Calls come from the whole dose curve; as a rule, active = well fitted curve in the direction sought with a large enough effect; inconclusive = small, poorly fitted or top-dose-only effect, or another doubt; inactive = no such curve, though single readings can be large; an effect the other way counts as inactive or inconclusive.

What was measured:
[1] = qHTS to identify inhibitors of the type 1 interferon - major histocompatibility complex class I in skeletal muscle: primary screen against the NCATS Pharmaceutical Collection (AID 1347407);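 note: luminescence of HiBiT knocked into endogenous HLA-B as interferon-induced MHC class I level; % is set by controls: 0 for no effect and ±100 for the full control effect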
How it was run: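 Luminescence from HiBiT-tagged endogenous HLA-B*08:01 served as the read-out of IFN-beta-induced MHC class I in CRISPR-engineered C25cl48 myoblasts. Cells received 4 ng/ml IFN-beta plus compound (high final 46 uM, […]) for 24 h.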

[2] = biological target: Protein phosphatase 1D (Homo sapiens) (UniProt O15297); assay: RapidFire Mass Spectrometry qHTS Assay for Modulators of WT P53-Induced Phosphatase 1 (WIP1) (AID 1347424);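 note: amount of dephosphorylated VEPPL-S-QETFS peptide product formed by WIP1; series mostly up to about 63 µM; plate controls were DMSO wells for no effect and GSK830371 inhibitor control at 10 µM for full effect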
How it was run: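 Mass-spectrometric measurement of dephosphorylated peptide after a 5 min room-temperature reaction of 10 nM WIP1 with 2 uM phosphopeptide, following 1 h compound preincubation in 30 mM MgCl2 buffer.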

[3] = biological target: Protein phosphatase 1D (Homo sapiens) (UniProt O15297); assay: Rhodamine-PBP qHTS Assay for Modulators of WT P53-Induced Phosphatase 1 (WIP1) (AID 1347425); note: % of control where 0% means no effect
How it was run: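 5 nM WIP1 + 10 uM Rh-PBP, 50 mM Tris pH 7.5, 30 mM MgCl2, 1 mM TCEP, 0.1 mM EGTA, BSA; cpds pinned, 1 hr RT; + 10 uM phosphopeptide; fluorescence 1-min reads x 11 min; delta = f1 - f0.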

[4] = Primary qHTS for inhibitors of La Crosse Virus (LACV) - induced cell death in SH-SY5Y cells (AID 1508616);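 note: top concentration of the series differs between compounds; 0% = infected DMSO wells and 100% = uninfected DMSO wells; higher means more rescue of cells from virus-induced death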
How it was run: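 SH-SY5Y, 6000 cells/well; cpd via pin tool in DMSO; LACV 0.01 MOI; 6 d 37C 5% CO2; ATPLite, 5 min RT; luminescence normalized to ±virus DMSO controls.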

Protein phosphatase 1D (Homo sapiens), sequence (O15297 whole entry, looked up): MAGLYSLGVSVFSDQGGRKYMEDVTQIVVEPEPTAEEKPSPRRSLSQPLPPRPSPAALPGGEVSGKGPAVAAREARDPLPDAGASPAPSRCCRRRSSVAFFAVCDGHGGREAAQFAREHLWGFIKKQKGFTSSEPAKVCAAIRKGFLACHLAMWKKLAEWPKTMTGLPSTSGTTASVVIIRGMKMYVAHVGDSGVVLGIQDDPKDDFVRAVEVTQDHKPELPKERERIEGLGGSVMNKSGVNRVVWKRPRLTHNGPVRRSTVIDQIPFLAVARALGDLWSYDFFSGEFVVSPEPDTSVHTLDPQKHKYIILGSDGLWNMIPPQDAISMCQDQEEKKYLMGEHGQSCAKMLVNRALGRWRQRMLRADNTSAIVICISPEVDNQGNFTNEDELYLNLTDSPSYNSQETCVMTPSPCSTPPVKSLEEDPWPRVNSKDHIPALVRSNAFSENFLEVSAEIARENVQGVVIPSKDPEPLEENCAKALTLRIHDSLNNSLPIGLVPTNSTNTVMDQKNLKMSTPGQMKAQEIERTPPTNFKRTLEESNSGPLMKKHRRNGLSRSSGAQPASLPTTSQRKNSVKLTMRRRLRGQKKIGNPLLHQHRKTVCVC

COc1cc(O)c(C(=O)c2ccccc2)cc1S(=O)(=O)O
inactive: Potency [1] | Potency [2] | outcome [3] | outcome [4]

CCCCN=C(N)N=C(N)N
inactive: Potency [1] | Potency [2] | outcome [3] | outcome [4]

CCOC(=O)c1ccc(N)cc1
inactive: Potency [1] | Potency [2] | outcome [3] | outcome [4]

O=C(Nc1cccc(C2=NCCN2)c1)Nc1cccc(C2=NCCN2)c1
inactive: Potency [1] | Potency [2] | outcome [3] | outcome [4]

COc1ccc(C(=O)c2ccccc2O)c(O)c1
inactive: Potency [1] | Potency [2] | outcome [3] | outcome [4]

Cc1cn([C@H]2C[C@H](F)[C@@H](CO)O2)c(=O)[nH]c1=O
inactive: Potency [1] | Potency [2] | outcome [3] | outcome [4]

NC(=O)C1(N2CCCCC2)CCN(CCCC(=O)c2ccc(F)cc2)CC1
inactive: Potency [1] | Potency [2] | outcome [3] | outcome [4]

COc1cc(C(=S)N2CCOCC2)ccc1O
inactive: Potency [1] | Potency [2] | outcome [3] | outcome [4]

CCN(CC)CCOC(=O)C(Cc1cccc2ccccc12)CC1CCCO1 (configuration not stated)
inactive: Potency [1] | Potency [2] | outcome [3] | outcome [4]

CCN1CCCC(OC(=O)C(c2ccccc2)c2ccccc2)C1 (configuration not stated)
inactive: Potency [1] | Potency [2] | outcome [3] | outcome [4]

CC(=O)Nc1ccc(CC(=O)O)cc1
inactive: Potency [1] | Potency [2] | outcome [3] | outcome [4]

Cc1cc(CC(=O)O)c(C)n1-c1ccc(Cl)cc1
inactive: Potency [1] | Potency [2] | outcome [3] | outcome [4]

CC(=O)OC[C@H]1O[C@@H](n2ncc(=O)[nH]c2=O)[C@H](OC(C)=O)[C@@H]1OC(C)=O
inactive: Potency [1] | Potency [2] | outcome [3] | outcome [4]

CCOCCn1c(N2CCCN(C)CC2)nc2ccccc21
inactive: Potency [1] | Potency [2] | outcome [3] | outcome [4]

CCCCCCCCCCCCCCC[C@H](O)[C@@H](N)CO
inactive: Potency [1] | Potency [2] | outcome [3] | outcome [4]

c1ccc(-c2nc[nH]c2-c2ccccc2)cc1
inactive: Potency [1] | Potency [2] | outcome [3] | outcome [4]

C/C=C/C=N/NC(=O)c1ccncc1
inactive: Potency [1] | Potency [2] | outcome [3] | outcome [4]

Cc1c[nH]c2ccccc12
inactive: Potency [1] | Potency [2] | outcome [3] | outcome [4]

Oc1ccccc1C=NCc1ccccc1
inactive: Potency [1] | Potency [2] | outcome [3] | outcome [4]

Cc1ccccc1OCC(O)CO (configuration not stated)
inactive: Potency [1] | Potency [2] | outcome [3] | outcome [4]

CCCCN1C[C@H](O)[C@@H](O)[C@H](O)[C@H]1CO
inactive: Potency [1] | Potency [2] | outcome [3] | outcome [4]

CN1CCC(OC(c2ccccc2)c2ccccc2)CC1
inactive: Potency [1] | Potency [2] | outcome [3] | outcome [4]

N=C(N)N1CCc2ccccc2C1
inactive: activity change, negative = inhibition [1] -4.74% [at 3.83 µM] | activity change, negative = inhibition [2] -1.79% [at 6.17 µM] | activity change, negative = inhibition [3] -1.93% [at 4.81 µM] | activity change [4] -3.22% [at 0.431 µM]

Cc1ccc(S(=O)(=O)NC(=O)NC2CCCC2)cc1
inactive: Potency [1] | Potency [2] | outcome [3] | outcome [4]

CC[N+](C)(CC)CCOC(=O)C(O)(c1ccccc1)C1CCCCC1 (configuration not stated)
inactive: Potency [1] | Potency [2] | outcome [3] | outcome [4]

CCCCCCCC/C=C\CCCCCCCCN
inactive: Potency [1] | Potency [2] | outcome [3] | outcome [4]

N#CCC(=O)NN
inactive: Potency [1] | Potency [2] | outcome [3] | outcome [4]

CCCCCCCCCCCCCCCCO
inactive: Potency [1] | Potency [2] | outcome [3] | outcome [4]

C[C@@H](O)[C@H]1C(=O)N2C(C(=O)O)=C([C@H]3CCCO3)S[C@H]12
inactive: Potency [1] | Potency [2] | outcome [3] | outcome [4]

CCCCCCCCNC(C)C(O)c1ccc(SC(C)C)cc1 (configuration not stated)
inactive: Potency [1] | Potency [2] | outcome [3] | outcome [4]

FC1(F)C(F)(F)C(F)(F)C2(F)C(F)(F)C(F)(F)C(F)(F)C(F)(F)C2(F)C1(F)F (configuration not stated)
inactive: Potency [1] | Potency [2] | outcome [3] | outcome [4]

COc1cc(C(=O)N2CCCCCCC2)cc(OC)c1OC
inactive: Potency [1] | Potency [2] | outcome [3] | outcome [4]

C[N+]1(C)CCC(=C(c2ccccc2)c2ccccc2)CC1
inactive: Potency [1] | Potency [2] | outcome [3] | outcome [4]

C[C@H]1[C@H]2CC[C@H]3[C@@H]4CC=C5C[C@@H](N(C)C)CC[C@]5(C)[C@H]4CC[C@]23CN1C
inactive: Potency [1] | Potency [2] | outcome [3] | outcome [4]

OCCOCCN1CCN(C2=Nc3ccccc3Sc3ccccc32)CC1
inactive: Potency [1] | Potency [2] | outcome [3] | outcome [4]

CC(C)NCC(O)c1ccc2ccccc2c1 (configuration not stated)
inactive: Potency [1] | Potency [2] | outcome [3] | outcome [4]

Cc1cc(-c2ccccc2)nnc1NCCN1CCOCC1
inactive: Potency [1] | Potency [2] | outcome [3] | outcome [4]

Cc1cc(C)cc(OCC2CNC(=O)O2)c1 (configuration not stated)
inactive: Potency [1] | Potency [2] | outcome [3] | outcome [4]

CCN[C@@H]1C[C@H](N)[C@@H](OC2OC(CN)=CCC2N)[C@H](O)[C@H]1O[C@H]1OC[C@](C)(O)[C@H](NC)[C@H]1O (some centres not stated)
inactive: activity change, negative = inhibition [1] 4.01% [at 0.727 µM] | activity change, negative = inhibition [2] -11.3% [at 0.505 µM] | activity change, negative = inhibition [3] -2.47% [at 0.575 µM] | activity change [4] -7.05% [at 0.0343 µM]

Cc1nc(-c2ccc(Cl)cc2)oc1COC(C)(C)C(=O)O
inactive: Potency [1] | Potency [2] | outcome [3] | outcome [4]

Nc1ccc(S(=O)(=O)Nc2cnc3ccccc3n2)cc1
inactive: Potency [1] | Potency [2] | outcome [3] | outcome [4]

COc1ccc(C(Cl)=C(c2ccc(OC)cc2)c2ccc(OC)cc2)cc1
inactive: Potency [1] | Potency [2] | outcome [3] | outcome [4]

CCC1NC(=O)c2cc(S(N)(=O)=O)c(Cl)cc2N1 (configuration not stated)
inactive: Potency [1] | Potency [2] | outcome [3] | outcome [4]

O=C1OC(CN2CCOCC2)CN1/N=C/c1ccc([N+](=O)[O-])o1 (configuration not stated)
inactive: Potency [1] | Potency [2] | outcome [3] | outcome [4]

Nc1nc(-c2ccccc2)c(Br)c(=O)[nH]1
inactive: Potency [1] | Potency [2] | outcome [3] | outcome [4]

CN(C)CCC[C@@]1(c2ccc(F)cc2)OCc2cc(C#N)ccc21
inactive: Potency [1] | Potency [2] | outcome [3] | outcome [4]

CCC1Nc2cc(Cl)c(S(N)(=O)=O)cc2S(=O)(=O)N1 (configuration not stated)
inactive: Potency [1] | Potency [2] | outcome [3] | outcome [4]

CN(C)CCOC(=O)C(c1ccccc1)C1(O)CCCC1 (configuration not stated)
inactive: Potency [1] | Potency [2] | outcome [3] | outcome [4]
